Compound activity deposited in PubChem BioAssay by National Center for Advancing Translational Sciences (NCATS).
TDP1 block: inhibitors of human tyrosyl-DNA phosphodiesterase TDP1; Q9NUW8; recombinant TDP1, AlphaScreen DNA substrate cleavage; Potency, µM (titrated, usually from 130 µM), inactives show at the highest dose activity change, negative = inhibition, usual class: inhibitors; 350,000 tested, 0.28% active; AID 485290; note: % is set by controls: 0 for no effect and ±100 for the full control effect; nearly all actives have a fitted effect of over 40% in size
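AlphaScreen read-out: signal falls as enzyme removes the 3' tyrosine-FITC from a 5'-biotinylated DNA oligo (15 nM, 5 min, RT). Enzyme was E. coli-made recombinant Tdp1 at 1 nM, exposed to compound for 15 min beforehand; beads 10 ug/ml, 10 min.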
TDP1 cell noCPT: qHTS for Inhibitors of human tyrosyl-DNA phosphodiesterase 1 (TDP1): qHTS in cells in absence of CPT; Potency, µM (series often up to 46.2 µM), inactives show top-dose activity change, negative = growth inhibition, hits mostly inhibitors; DT40 Tdp1-/- hTDP1 cells, no CPT, ATP luminescence, 48 h; 420,000 tested, 15% active; AID 686978, 2013; note: % is set by controls: 0 for no effect and ±100 for the full control effect; nearly all actives have a fitted effect of over 55% in size
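Growth of hTDP1-complemented DT40 Tdp1-knockout cells is measured by ATP luminescence after at least 48 hr compound exposure at 37 °C, with DMSO substituting for the 20 nM CPT used in the parallel screen.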
ClpP mod: qHTS Assay for Activators of ClpP; ATP-dependent Clp protease proteolytic subunit (Bacillus subtilis (strain 168)), P80244; purified B. subtilis ClpP, FRET peptide cleavage, 20 min; Potency, µM (titrated, usually from 57.5 µM), for the others: top-dose activity change, negative = active; 340,000 tested, 1.9% active; AID 651965, 2013; active = well fitted falling curve with a large enough effect; inconclusive = small, poorly fitted or top-dose-only effect; inactive = no such curve, though single readings can be large or run the other way; note: the source files actives as falling curves though it sought activators and does not explain the sign; nearly all actives have a fitted effect of over 65% in size
Target sequence (P80244 whole entry, looked up): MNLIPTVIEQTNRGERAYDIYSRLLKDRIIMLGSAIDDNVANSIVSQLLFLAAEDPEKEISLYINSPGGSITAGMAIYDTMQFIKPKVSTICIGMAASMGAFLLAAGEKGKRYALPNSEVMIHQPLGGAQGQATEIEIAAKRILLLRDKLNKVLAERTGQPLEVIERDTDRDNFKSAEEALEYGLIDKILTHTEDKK
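ClpP 10 microg/mL final, pH 8 Tris/KCl buffer with BSA, glycerol, Tween-20; compound pinned in; FRET-FV substrate; RT 20 min; Ex320/Em430; ΔFRET vs ADEP 5.8 microM, DMSO, no enzyme.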
DT40 TDP1 CPT: DT40-hTDP1 cell growth loss with CPT | 420,000 tested, 12% active | AID 686979 | chicken DT40 Tdp1-/-;hTDP1 cells + 20 nM CPT, ATP luminescence, 48 h | Potency, µM (doses to about 46.2 µM), for inactives: at the top dose activity change, negative = growth inhibition, most hits filed as inhibitors; note: % is set by controls: 0 for no effect and ±100 for the full control effect; nearly all actives have a fitted effect of over 55% in size
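Cell growth measured by CellTiter-Glo luminescence after a minimum 48 h, 37 C compound exposure with 20 nM CPT in Tdp1-knockout DT40 cells stably expressing hTDP1, seeded 400/well; qHTS titration format.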
* marks the source's active call; other numbers are inactive results; u = inconclusive; x = no result given. Compounds with a hit are over-represented: about 17% of the library has one in this group of screens. Unless noted, calls come from the whole dose curve; as a rule, active = well fitted curve in the direction sought with a large enough effect; inconclusive = small, poorly fitted or top-dose-only effect, or another doubt; inactive = no such curve, though single readings can be large; an effect the other way counts as inactive or inconclusive. Potency is the fitted concentration of half-maximal effect.

SMILES	TDP1 block	TDP1 cell noCPT	ClpP mod	DT40 TDP1 CPT
CCOc1ccc(N(CC(=O)NC(C)(C)C)C(=O)CCC(=O)Nc2nccs2)cc1	3.6%	-7.9%	1.2%	50.7%
CCOC(=O)NC1(C(F)(F)F)NC(=O)N(c2ccc(F)cc2)C1=O (stereo unspecified)	-1.4%	-5.8%	35.5µM*	-2.0%
CC(C)(C)c1ccc(C(=O)NCC(c2ccco2)S(=O)(=O)c2ccccc2)cc1 (stereo unspecified)	2.7%	23.1µM*	1.3%	18.4µM*
O=C(Nc1ccc(Cl)c(C(=O)N2CCOCC2)c1)c1ccccc1	-5.7%	u	0.8%	-28.1%
Cc1c(P(=S)(c2ccccc2)c2ccccc2)[n+]2ccccc2n1C/C=C/c1ccccc1	3.8%	x	x	x
O=C(CC1N=C2c3ccccc3N=C(SCc3cccc(F)c3)N2C1=O)NC1CCCCC1 (stereo unspecified)	-4.4%	u	0.4%	u
CC1Cc2nc(SCC(=O)Nc3nccs3)n(Cc3ccccc3)c(=O)c2S1 (stereo unspecified)	5.2%	u	1.1%	20.6µM*
O=C(NC1CCCCC1)N(Cc1nc2ccccc2c(=O)[nH]1)C1CCCC1	5.0%	u	-1.1%	-24.1%
O=C(O)CCN1C(=O)c2ccc(NC(=O)c3cccs3)cc2C1=O	0.0%	0.9%	31.6µM*	-14.7%
COc1ccc(N(C(=O)c2ccncc2)S(=O)(=O)c2ccc(F)cc2)cc1	2.2%	x	x	x
CC(C(=O)NCCc1ccc(Cl)cc1)n1c(=O)c2cccn2c2cccnc21 (stereo unspecified)	7.2%	18.4µM*	-8.8%	u
COc1ccccc1C(CC(=O)Nc1ccc(Cl)cc1)c1ccc(OC(C)C)cc1 (stereo unspecified)	1.8%	u	-2.2%	16.4µM*
COc1ccc(-c2nn(C)c3sc(C(=O)NCc4ccco4)cc23)cc1OC	6.5%	20.6µM*	-20.8%	u
Cc1ccc(Cn2ccc(-c3cnc(-c4ccccc4)s3)n2)cc1	x	u	-21.9%	-12.2%
OC(COc1cccc2ccccc12)CN1CCOCC1 (stereo unspecified)	x	-20.7%	u	0.6%
CCN(C(=O)C(C)Sc1nnc(-c2ccncc2)n1C)C1CCCCC1 (stereo unspecified)	-0.4%	-2.2%	-0.6%	-14.8%
CC1=CC2(C)NC(=O)C(C)C12 (stereo unspecified)	x	8.0%	-0.4%	4.2%
CN(C)c1cccc(F)c1C(=O)NC(=O)Nc1ccc(Cl)cc1	x	6.51µM*	-17.4%	5.17µM*
CCOC(=O)C1CCN(C(=O)c2ccc(C)c(NC(=O)c3nsc4ccccc34)c2)CC1	2.7%	23.1µM*	-0.7%	u
Cc1cc2c(c(=O)o1)C(c1cccs1)C(C#N)=C(N)O2 (stereo unspecified)	0.0%	18.4µM*	0.8%	23.1µM*
CC(Oc1ccccc1)C(=O)Nc1cccc(-c2nc3ccccc3[nH]2)c1 (stereo unspecified)	7.3%	u	35.5µM*	u
CCOC(=O)C1=C(N)n2c(s/c(=C/c3ccccc3)c2=O)=C(C(=O)OCC)C1c1ccccc1 (stereo unspecified)	-1.9%	x	x	x
O=C(Nc1ccc(C(=O)O)cc1)/C(=C\C=C\c1ccccc1)NC(=O)c1ccccc1Br	2.3%	-0.5%	-1.8%	11.8%
Cc1ccc(/C=C/S(=O)(=O)NCCC(=O)NCc2ccc(F)cc2)cc1	-0.1%	u	-0.1%	-25.4%
COC(=O)C1=C(C)N(Cc2ccccc2)C(=NCc2ccc(OC)cc2)N[C@H]1c1ccccc1	0.6%	8.2µM*	-5.0%	7.31µM*
Cc1ccc(C)c(N2CCN(C(=O)CN3C(=O)COc4ccc(S(=O)(=O)N5CCOCC5)cc43)CC2)c1	9.0%	x	0.7%	x
COc1ccc(C(=O)N2CCC2(C)C(=O)O)cc1F (stereo unspecified)	x	-5.4%	-3.2%	-26.2%
CCOc1ccccc1NC(=O)CCC(=O)Nc1ccc2nc(N3CCN(C)CC3)cc(C)c2c1	4.1%	-9.3%	25.1µM*	-17.3%
OCCC1CN(Cc2cnc(-c3ccccc3)s2)CCN1Cc1ccccc1 (stereo unspecified)	x	u	x	-0.3%
Cc1ccc(-c2csc(N/N=C/c3ccco3)n2)cc1	10.1%	u	-0.4%	u
